Laboratory results published in ChEMBL document CHEMBL3988442, “University of Dundee, Small-Polar-MMV Screening Library” (2021).
Among all 38,000 compounds or so, about 1,200 (3.2%) showed an effect of 50% or more. The median lay at about -58%. Many of the other results were omitted from the sample, so strong results are more common in it than they were.

What follows are compounds tested on Plasmodium falciparum (assay: Calibr Malaria Delayed Death Assay SOP). Details: concentration 4.99e-06 (unit not given; other assays of the set use mol/L).
Type: functional, organism-based
Parameters: scale not given: in the data most compounds retested in dose-response had high values

Structure (SMILES)	Percent Effect [%]
Cc1nnsc1CN1C[C@H]2CC[C@@H]1CN(Cc1ccccn1)C2	-7.135
Cc1cccc(CN2CC[C@@H]3O[C@@H](C(=O)N4CCN(C)CC4)C[C@@H]32)c1	7.549
CN(C)c1cc(C(=O)NCCc2n[nH]c(=O)[nH]2)ccn1	-61.85
Cc1cnc(N2CCC(OCCN3CCCCC3)C2)nc1C (stereo not drawn)	23.23
Cc1nccc(CNC(=O)N(CCCO)C2CCc3ccccc32)n1 (stereo not drawn)	-86.6
Cc1ccc(S(=O)(=O)N2CCN(C)c3ccncc32)cc1F	60.6
COc1cccc2c1ccn2CC(=O)Nc1nc[nH]n1	-178.4
CCN(CC)CCNC(=O)c1cnc(-c2ccccc2)nc1	-36.61
O=C(C1CCCO1)N1CCC2(CC1)COCCN2CC1CC1 (stereo not drawn)	-162.7
COc1ccccc1CN1C[C@@H]2COC[C@]2(COc2cccnc2)C1.O=C(O)C(F)(F)F.O=C(O)C(F)(F)F	52.99
Cn1cccc1C(=O)N1CCCn2nc(CCC(=O)NC3CC3)cc2C1	-14.31
Cc1cnn(CC2CN(Cc3nc(C4CC4)no3)CCO2)c1 (stereo not drawn)	-0.1422
O=C(O)C(F)(F)F.O=C(O)C(F)(F)F.O=C(O)c1c(-c2ccncc2)ncc2c1CCN(CC1CCOC1)C2 (stereo not drawn)	-34.25
NC(=O)N1CCC2(CCN(Cc3ccccn3)C2=O)C1.O=C(O)C(F)(F)F (stereo not drawn)	-110.7
CN(Cc1cccnc1)CC1CC12CCCC2 (stereo not drawn)	-51.15
NCC(CO)Cc1ccc(C(F)(F)F)cc1 (stereo not drawn)	-43.7
NC(=O)Nc1ccc(C(=O)NCCn2cccc2)cc1	-116.7
O=C(O)C(F)(F)F.O=C(O)C(F)(F)F.O=C(O)C(F)(F)F.c1cc(COC[C@]23COC[C@H]2CN(Cc2ccncc2)C3)ccn1	-128.8
CN(C)S(=O)(=O)c1ccc2c(c1)N(Cc1ccccn1)CCC2	-104.8
COCC1c2c(cnn2C)CCN1C(=O)c1cccn1C.O=C(O)C(F)(F)F (stereo not drawn)	-111.1
COCCN1CCCC2(CCN(Cc3nnc(C4CC4)o3)C2)C1=O (stereo not drawn)	-62.36
CN(CC1Cc2ccccc2CN1C)c1nc(N)nc2c1CCNCC2 (stereo not drawn)	-16.74
Cc1nc(CC2CCN(C(=O)C(c3ccccc3C)N(C)C)CC2)no1 (stereo not drawn)	-27.12
CC(=O)N1CCO[C@@H]2CN(C(=O)NCc3ccccc3)CC[C@@H]2C1	-111.3

Structure (SMILES)	Percent Effect [%]
COc1cccc(Cn2cc(N3C(=O)[C@H]4CCCC[C@H]4C3=O)cn2)c1	-60.69
COc1ccc(-c2c(C)nn3c(=N)c(C#N)n[nH]c23)cc1OC	87.26
COc1cccc(CNC(=O)c2cc(C)nc(N3CCCC3)n2)c1	-64.99
Cc1ccc(CN(Cc2[nH]cnc2C)C2CC(C)(C)NC(C)(C)C2)o1.O=C(O)CC(O)(CC(=O)O)C(=O)O	-80.85
Cc1ccc(CN2CCCC3(CCN(Cc4ccc(C)o4)C3)C2)o1 (stereo not drawn)	14.98
CC(C)n1cc(-c2nc3cc(S(=O)(=O)N4CCCC4)ccc3n2C)cn1	-92.66
Cc1c(C2N3C[C@]4(C(C)C)CN2C[C@](C(C)C)(C3)C4=O)[nH]c(=O)[nH]c1=O (stereo partly drawn)	-140.7
Cc1c[nH]c(C(=O)N2CCCC2c2ccc(C(=O)N3CCSCC3)s2)n1 (stereo not drawn)	-168.9
COc1cccc(CN(C)C(=O)c2csc(-c3nnc[nH]3)n2)c1	-25.24
Cc1cc(C(C)(O)CNC(=O)CCn2ccnc2C(C)C)c(C)o1 (stereo not drawn)	-18.43
CCCn1c(C)c(CC(=O)NCC(N)=O)c2c1CC(C)(C)CC2=O	-28.28
COCC1CCN(C(=O)c2cn(Cc3ccccc3F)nn2)CC1	-60.58
CCSc1ncc(-c2cc(C3CC3)nc(N)c2C#N)cn1	1.431
CCN1CCCC(O)(CN(C)Cc2ccc(C)o2)C1 (stereo not drawn)	18.1
O=S(=O)(c1ccc(-c2cnco2)cc1)N1CCCC(O)(CO)CC1 (stereo not drawn)	-42.75
CN1CCC2(CCN(S(=O)(=O)c3ccc(-c4cnco4)s3)CC2)C1	67.52
CC(C)c1nc2c(n1C)CCN(CC(=O)Nc1ccc(Cl)cn1)C2	-37.81
COc1ccc(-c2ncccc2C(=O)N2C[C@H]3CC[C@@H]2C3)cn1	-112.3
CNCC(=O)NC1CC(C)(C)Cc2nc(C(C)(C)C)ncc21 (stereo not drawn)	3.513
O=C(O)C(F)(F)F.O=C1COC2(CCN(c3ncccn3)CC2)CN1Cc1ccccn1	-77.45
CC1(C)CC(N(Cc2cccnc2)Cc2cccc(F)c2)CC(C)(C)N1.O=C(O)CC(O)(CC(=O)O)C(=O)O	75.47
CCCc1noc(CN2CCC(C(=O)Nc3cnn(CC)c3)CC2)n1	-105
Cc1ccc2c(c1)C1(CCNCC1)CC2NC(C)C.Cl.Cl (stereo not drawn)	-38.07
COc1cc(F)ccc1N(C)Cc1cccnc1	-76.29

Structure (SMILES)	Percent Effect [%]
Cc1ccccc1C(C(=O)NCCn1cccc1)N(C)C (stereo not drawn)	36.37
CC(C)c1nn(C)c(N(C)C)c1CNCC(O)c1cccc(F)c1 (stereo not drawn)	28.02
CN(C)c1nc2sc(C(=O)N3CCNC(=O)CC3)cc2s1	-35.45
COc1ccc(-c2nnsc2C(=O)N2CCOCC2)cc1	-93.54
O=C(O)CCNC(=O)C1(c2cccc(Br)c2)CCOCC1	-140.1
CC(=O)C1(c2ccccc2)CCN(C(=O)C2CNCCO2)CC1 (stereo not drawn)	-83.28
CC(C)[C@H](NC(=O)NC1CCS(=O)(=O)C1)C(=O)NCc1ccccc1 (stereo partly drawn)	-124.5
Cc1cc(C)n(C2CCCN(C(=O)Cc3cccs3)C2)n1 (stereo not drawn)	-45.18
CN1CCN(S(=O)(=O)c2ccc(Cl)c(Cl)c2)c2cnccc21	89.32
COc1c(CNCc2ccccc2Cn2cccn2)c(C)nn1C	54.96
OCc1ccccc1CNCC1CNc2ccnn2C1 (stereo not drawn)	-1.893
CCOc1cccc2c1OCC(=O)N(c1ccc(N(C)C)cc1)C2	-248.2
CCOC(=O)COc1nc(CC(C)C)c2c(c1C#N)CCC2	-73.52
Cc1nccn1CCCn1c(=O)cnc2ccccc21	-30.97
O=C(O)C(F)(F)F.O[C@@H]1CCN(CC2CCOC2)[C@H]1Cc1ccccc1 (stereo partly drawn)	-110.3
O=C(NC1CC1)[C@H]1C[C@@H]2CCN(Cc3ccc4c(c3)OCO4)C[C@@H]2O1.O=C(O)C(F)(F)F	-22.11
COc1ccc(CCN)cc1-c1ccc(O)cc1	84.96
c1ccc(C2(NCC3CNc4ccnn4C3)CCC2)cc1 (stereo not drawn)	13.04
CCOc1ccc(NC(C)C(=O)Nc2cc(C)no2)cc1 (stereo not drawn)	-61.09
Cc1cnn(CC(=O)N(CC2CN(C)CCO2)c2nccs2)c1 (stereo not drawn)	-66.52
Cc1cc(NC(=O)NCCOc2ccc(Cl)cn2)no1	-49.88
Cc1ccoc1C(=O)N1C[C@@H](OCC2CCOCC2)[C@H]2OCCC[C@H]21	0.5559
O=C(c1ccccc1Cl)N1CC[C@H](O)[C@@H](N2CCOCC2)CC1	-83.45
Cc1ccccc1CN1CCC(NCC2CNc3ccnn3C2)CC1 (stereo not drawn)	66.35

Structure (SMILES)	Percent Effect [%]
CC(=O)N1CCc2c(nc(-c3ccccn3)nc2N(C)CC(O)CO)C1 (stereo not drawn)	-23.68
COCCCN(CCOC)C(=O)Nc1ccccc1Br	-3.396
O=C(O)C(F)(F)F.c1cnc(N2CCC3(CC2)CN(CC2CC2)c2ccccc23)nc1	85.9
N#Cc1c(Cl)nsc1NCCCN1C(=O)COc2ccccc21	55.67
CN1CCC2(CCCN(S(=O)(=O)c3ccc(-c4cnco4)s3)C2)C1 (stereo not drawn)	50.7
CN(Cc1ccncc1)C1COC2(CCN(Cc3nccn3C)CC2)C1.O=C(O)C(F)(F)F.O=C(O)C(F)(F)F.O=C(O)C(F)(F)F (stereo not drawn)	-27.83
Cc1cnc(N2CC[C@@H]3OC(COCC(=O)N(C)C)CC[C@@H]32)nc1.O=C(O)C(F)(F)F (stereo partly drawn)	-36.79
CCS(=O)(=O)NCc1cccnc1N1CCCC(O)C1 (stereo not drawn)	-44.06
CC1(C)CN(Cc2c[nH]c(CC3CCCC3)n2)CC[C@]1(C)O	-34.05
COc1ccc(CN2CC[C@H](O)[C@@H]2Cc2cnn(C)c2)cc1.O=C(O)C(F)(F)F	-6.903
CN(Cc1ncc[nH]1)c1nc(-c2ccccn2)nc2c1CCNCC2	54.09
CN(Cc1ccc2c(c1)OCCO2)Cn1nc(C(C)(C)C)ccc1=O	-39.48
O=C(c1cccnc1SC/C=C/c1ccccc1)N1CCOCC(O)C1 (stereo not drawn)	53.57
CN(Cc1ccsc1)c1nc(-c2ccccn2)nc2c1CCNCC2	79.12
CN1CCC(O)(CNCc2ccc(F)c(C(F)(F)F)c2)CC1	82.66
Cc1ccc2[nH]c(CN(C)Cc3n[nH]c4c3CCC4)nc2c1	82.04
Cc1nonc1CN(C)Cc1nc(-c2cccc(F)c2F)oc1C	-82.79
CS(=O)(=O)NCc1ncn2c1CN(C(=O)C1CCCCC1)CCC2	-51.87
CN1CC(=O)N(c2ccccc2)CC12CCN(C(=O)c1cnccn1)C2.O=C(O)C(F)(F)F (stereo not drawn)	-66.28
Cc1cc2n(n1)CC(CNC1CCN(Cc3ccccn3)CC1)CN2 (stereo not drawn)	-56.82
O=C(CN1C[C@H]2CC[C@@H]1CN(Cc1ccccn1)C2)NCc1cccs1	67.17
